Assay outcomes as filed in PubChem.
Shown are actives, neighbours in structure and some others; about 6.1% of the full set was active somewhere.
TGFb SMAD3 inh: qHTS for Inhibitors of TGF-b | HepG2 CAGA-GFP TGF-b/SMAD3 reporter, GFP fluorescence, 18 h; TGF-beta stimulated, 500 pg/mL final | Potency, µM (top dose mostly 46.1 µM), most hits filed as inhibitors | actives 1.2% (n = 410,000) | AID 588855, 2011; also: nearly all actives have a fitted effect of over 65% in size
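HEPG2 CAGA-GFP, 1000 cells/well; 2 h settle, 37 C; cpd via pin tool; TGF-b 500 pg/mL final; 18 h, 37 C; GFP imaging ex488/em500-530; %Activity normalised to -TGF-b and +DMSO controls; CRC fit, curve class.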
RORgamma inh: qHTS for inhibitors of ROR gamma transcriptional activity. Drosophila S2 Gal4-RORgamma UAS-luciferase reporter, 20 h. actives 5.4% (n = 310,000). Nuclear receptor ROR-gamma (Mus musculus), P51450. Potency, µM (series often up to 53.6 µM), usual class: inhibitors; also: nearly all actives have a fitted effect of over 60% in size
Target sequence (P51450 whole entry, looked up, the tested form may be a part): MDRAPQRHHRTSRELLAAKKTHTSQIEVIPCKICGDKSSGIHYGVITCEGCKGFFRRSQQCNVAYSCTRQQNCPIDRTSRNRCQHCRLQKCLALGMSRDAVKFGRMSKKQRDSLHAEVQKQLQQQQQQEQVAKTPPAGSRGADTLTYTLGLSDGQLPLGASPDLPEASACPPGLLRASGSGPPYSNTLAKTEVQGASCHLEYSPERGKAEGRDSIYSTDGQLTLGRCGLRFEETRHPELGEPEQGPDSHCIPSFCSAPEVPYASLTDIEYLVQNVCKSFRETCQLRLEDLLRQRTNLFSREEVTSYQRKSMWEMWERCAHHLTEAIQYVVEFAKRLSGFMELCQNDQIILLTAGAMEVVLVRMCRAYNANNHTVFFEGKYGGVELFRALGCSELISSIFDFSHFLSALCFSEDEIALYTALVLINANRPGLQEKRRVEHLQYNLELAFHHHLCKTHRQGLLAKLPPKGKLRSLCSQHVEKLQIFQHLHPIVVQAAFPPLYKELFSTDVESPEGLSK
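Compounds are pin-transferred onto Drosophila Schneider cells expressing a copper-inducible Gal4–ROR gamma transactivation domain fusion. After 1 hr, copper sulfate is added to 700 uM final; luciferase is read 20 hr later.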
ATXN2 expr inh: Primary qHTS for Inhibitors of ATXN expression | actives 0.72% (n = 360,000) | HEK-293 ATXN2-luciferase reporter, luminescence, 24 h | Potency, µM (doses to about 57 µM), hits mostly inhibitors; also: nearly all actives have a fitted effect of over 55% in size
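ATXN2-luciferase reporter cells (luciferase flanked by upstream and downstream ATXN2 gene portions) were treated 24 h at 37 °C with compounds at up to 57 uM. SteadyGlo luminescence gave expression; GF-AFC fluorescence gave viability.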
S2 tox: Viability Counterscreen for Primary qHTS for Inhibitors of ATXN expression; S2 cells (HEK-293 line with an ATXN2-luciferase reporter) viability, CellTiter-Fluor protease fluorescence, 24 h; Potency, µM (series often up to 56.7 µM), usual class: cytotoxic; actives 0.49% (n = 400,000); AID 651635, 2014; also: nearly all actives have a fitted effect of over 40% in size
HepG2 viability: qHTS for Inhibitors of TGF-b: Cytotox Counterscreen | HepG2 CAGA-GFP viability, ATP luminescence, 18 h | Potency, µM (series often up to 46.1 µM), hits mostly cytotoxic | actives 0.76% (n = 410,000) | AID 588856, 2011
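CellTiter-Glo luminescence gave cytotoxicity after 18 hours at 37 degrees C. The cells were HepG2 CAGA-GFP in 1% FBS DMEM, stimulated with 500 pg/mL TGF-beta after compound addition. %Activity was normalised to no-cell wells (complete cell-killing) and DMSO (no toxicity), and curves were fitted and classified.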
Gal4-VP16 FLuc: VP16 counterscreen qHTS for inhibitors of ROR gamma transcriptional activity | Drosophila S2 Gal4-VP16 UAS-luciferase, luminescence, 20 h | Potency, µM (doses to about 53.6 µM), usual class: inhibitors | actives 3.5% (n = 310,000) | AID 2546, 2010;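 also: Gal4-VP16 expression switched on by copper sulfate through the metallothionein promoter; nearly all actives have a fitted effect of over 50% in size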
Numbers stand for hits; i = inactive; ? = inconclusive; nt = no result given; [ ] = dose if it differs, or a comment. Calls follow the shape of the dose curve; as a rule, active = well fitted curve in the direction sought with a large enough effect; inconclusive = small, poorly fitted or top-dose-only effect, or another doubt; inactive = no such curve, though single readings can be large; an effect the other way counts as inactive or inconclusive.

SMILES | TGFb SMAD3 inh | RORgamma inh | ATXN2 expr inh | S2 tox | HepG2 viability | Gal4-VP16 FLuc
CCn1cc(C(=O)NC(C)C23CC4CC(CC(C4)C2)C3)cn1 (stereo not given) | i | i | i | i | i | i
COCc1ccc(C(=O)NC2CCCc3c2cnn3-c2ccc(C)c(C)c2)o1 (stereo not given) | i | ? | ? | i | i | 11µM
CN(Cc1cccs1)c1ncnc2sccc12 | i | i | i | i | i | 1.3µM
COc1ccc(C=NNc2nc3ccccc3s2)cc1 | i | nt | i | i | i | nt
Cc1ccc(C)c(Cn2c(=O)n(Cc3ccco3)c(=O)c3oc4ccccc4c32)c1 | i | nt | nt | nt | i | nt
COc1ccc(C(=O)c2cn(Cc3cccc(C)c3)c3cc4c(cc3c2=O)OCO4)cc1 | i | nt | i | ? | i | nt
COc1cc(/C=C2/C(=N)N3C=CSC3=NC2=O)ccc1OCCCOc1cc(C)ccc1C | i | 10µM | ? | ? | i | 11µM
Cc1ccnn1CC(=O)N/N=C/c1cccs1 | i | i | i | i | i | i
COC(=O)N[C@@H](c1cccc(F)c1)C(C(C)=O)C(=O)OC (stereo not given in full) | nt | i | nt | nt | nt | i
CCN(CC)c1ccc(/C=N/NC(=O)c2ccoc2C)cc1 | i | 20µM | i | ? | i | ?
Cc1cccc(NC(=S)N=Nc2c(O)n(CN3CCOCC3)c3ccccc23)c1C | 2.2µM | 0.71µM | nt | nt | i | 1.1µM
S=C(Nc1ccccc1)NC1CCN(Cc2ccccc2)CC1 | i | i | i | i | i | i
CCC(C)NC(=O)Nc1ccc(Br)cc1 (stereo not given) | i | i | i | i | i | i
COCCNC(=O)NC1(C(F)(F)F)Oc2ccc(Cl)cc2O1 (stereo not given) | i | ? | i | i | i | ?
O=C(Nc1nc(N2C(=O)c3ccccc3C2=O)n(-c2ccccc2)n1)c1ccc(F)cc1 | i | 10µM | i | i | i | ?
CCOC(=O)c1cc(S(=O)(=O)N2CCN(c3ccc(C)cc3C)CC2)[nH]n1 | ? | nt | i | i | i | nt
CCOC(=O)c1cnc(-n2nc(C)cc2C)nc1Oc1ccc(C(=O)OC)cc1 | i | i | i | i | i | i
Cc1ccc(S(N)(=O)=O)c(C)c1-n1cnnn1 | i | i | i | i | i | i
CC1=C(c2ccc(C)cc2)S(=O)(=O)N=C1N1CCN(c2ccccc2)CC1 | i | nt | nt | nt | i | nt
CN(C)CCN(C)Cc1ccccc1Sc1cccc2ccccc12 | ? | i | 25µM | 20µM | i | i
CCN(CC)CCn1c(=S)[nH]c2ccc(Br)cc2c1=O | i | 11.2µM | i | i | i | 12.6µM
c1ccc(C(Cc2nc(-c3ccncc3)no2)c2ccccc2)cc1 | i | ? | i | i | i | 10µM
CCOC(=O)N1CCN(C(=S)Nc2ccc(C)c(C)c2)CC1 | i | ? | i | i | i | i
Cc1ccc(Cl)cc1NC(=S)N/N=C/c1cccc2ccccc12 | i | 0.79µM | i | ? | i | 2.5µM
c1ccc(-c2nc(-c3cccc4ccccc34)c(NC3CCCCC3)o2)cc1 | nt | i | nt | nt | nt | i
SMILES | TGFb SMAD3 inh | RORgamma inh | ATXN2 expr inh | S2 tox | HepG2 viability | Gal4-VP16 FLuc
OC1(c2ccc(Br)cc2)CCN(Cc2cccc(Br)c2)CC1 | ? | nt | nt | i | 11µM | nt
CC(C)(C)c1ccc(-n2nc(C#N)c(Cl)cc2=O)cc1 | 7.1µM | 7.1µM | ? | nt | 6.3µM | 7.1µM
Nc1ccc2nc(-c3ccc(Cl)cc3)[nH]c2c1 | ? | ? | ? | nt | 12.6µM | ?
CC1CCN(S(=O)(=O)c2nnc(NC(=O)c3cccc(Br)c3)s2)CC1 | 4.47µM | nt | nt | nt | i | nt
CCOc1ccccc1N1CCN(Cc2cccc(OC)c2O)CC1 | i | i | i | i | i | i
COc1cc(OC)cc(-c2nc3nc(C)c(CCC(=O)Nc4ccc(C)c(C)c4)c(C)n3n2)c1 | i | nt | i | i | i | nt
O=C(Nc1ccc(OC(F)(F)F)cc1)Nc1cccc([N+](=O)[O-])c1 | ? | ? | ? | 16µM | 7.9µM | 6.3µM
O=C(NC(=S)Nc1cccc(NC(=O)c2ccc(Cl)cc2Cl)c1)c1cccs1 | ? | 20µM | i | i | i | 11µM
O=C(Nc1nc2c(s1)CCCC2)c1ccc2ncsc2c1 | i | 1.8µM | i | ? | i | ?
O=C(Cn1c2ncccc2c(=O)n1-c1ccccc1)Nc1cccc(C(F)(F)F)c1 | ? | nt | ? | ? | i | nt
O=C(NC(=S)N1CCCCC1)c1cccnc1 | ? | 0.708µM | i | i | i | 3.16µM
COc1cc(-c2cc(C)c3c(OC)ccc(OC)c3n2)cc2c1OCCN(Cc1cn(C)nc1C)C2 | nt | nt | nt | i | nt | nt
COc1cccc(C(=O)NCCCNC(=O)c2cccc(OC)c2)c1 | i | i | i | i | i | i
COc1cc(=O)n2c(c1C(=O)N(C)Cc1nonc1C)CCN(Cc1ccsc1)CC2 | nt | nt | nt | i | nt | nt
CCCCN(CC)C(=O)C1CCCN(c2ncnc3c2nc2n3CCCCC2)C1 (stereo not given) | i | nt | i | i | i | nt
NC(C(=O)O)C(O)c1ccc(O)c(O)c1 (stereo not given) | nt | i[10 µM] | nt | nt | nt | i
CCOc1ccc2c(c1)c(=O)c(C(=O)c1ccc(CC)cc1)cn2CC(=O)Nc1cccc(Cl)c1 | i | nt | i | i | i | nt
CC1CCN(C(=O)CSc2c3c(nc4cc(Cl)ccc24)CCCC3)CC1 | ? | nt | ? | ? | 11µM | nt
Cc1csc(NC(=O)c2cccn2C)n1 | i | i | i | i | i | i
CC(C)(S)C(=O)N[C@@H](CS)C(=O)O | nt | nt | nt | i | nt | nt
CCCCN(CC)C(=O)CSc1nc2n[nH]c(C)c2c(=N)n1-c1ccc(CC)cc1 | 1.4µM | nt | nt | nt | i | nt
O=C1CN(/N=C\c2ccc([N+](=O)[O-])o2)C(=O)N1 | nt | i | nt | ? | nt | i
CCN(Cc1ccccc1)C(=O)c1nc(-c2cccc(F)c2)n2c1CCCCC2 | ? | nt | nt | nt | i | nt
CCOC(=O)c1cnc(-n2nc(C)cc2C)[nH]c1=O | i | 6.31µM | i | i | i | i
CC(C)OCc1cc(CN2CCN(c3cccc(C(F)(F)F)c3)CC2)c(O)c2ncccc12 | 1.6µM | nt | nt | nt | i | nt
CCOC(=O)C1CCCN(C/C(O)=C(\C#N)c2nc(-c3ccc(Cl)cc3)cs2)C1 (stereo not given) | i | 22.4µM | i | i | i | ?
O=C(Nc1ccc(OC(F)(F)F)cc1)c1[nH]ncc1[N+](=O)[O-] | 11µM | ? | i | i | i | i
Cc1cc(=O)n(C)c2ccc(S(=O)(=O)N3CCOCC3)cc12 | i | i | nt | i | i | i
Cc1cc(Nc2nc(N[C@@H](C)c3ccc(F)cc3)c(C#N)cc2F)n[nH]1 | nt | nt | 24.3µM | nt | nt | nt
Cc1ccsc1/C=N/Nc1ccc(C(=O)O)cc1 | i | 1.1µM | nt | i | i | 0.22µM
